Data published in PubChem BioAssay AID2685 (National Center for Advancing Translational Sciences (NCATS), 2010).
The campaign covered roughly 320,000 compounds. About 2,100 (0.66%) were called active. Not shown: some 53% with an inconclusive outcome. Calls come from the whole dose curve; as a rule, active = well fitted inhibition curve with a large enough effect in the signal ratio, with a control signal flat (not every such curve was filed as active); inconclusive = small, poorly fitted or top-dose-only effect, or effect the other way, or a change in a side signal; inactive = flat fitted curve, though single readings scatter; the % refers to the signal ratio. Many of the other results were omitted from the sample, so actives are more common in it than they were.

experiment: qHTS Assay for Lipid Storage Modulators in Drosophila S3 Cells; details: BODIPY lipid droplet fluorescence, 18-24 h, cells fed with added oleic acid; cell number change: measured here: cell count max response; series mostly up to 46.1 µM; lipid storage change, negative = inhibition: at the top concentration;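 for cell number change: cells counted by Cell Tracker Red CMTPX staining in the red channel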; for lipid storage change, negative = inhibition: % is set by controls: 0 for no effect and ±100 for the full control effect
Procedure, shortened: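 Drosophila S3 cells loaded with oleic acid (400 uM, as added) and compounds at several concentrations; lipid droplets imaged by 488-nm laser-scanning cytometry, 500–530 nm intensity and object ratio to cell channel. Percent activity normalized to 20 uM Triacsin C.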
Potency is the fitted concentration of half-maximal effect.

SMILES | outcome | cell number change | lipid storage change, negative = inhibition | Potency
COc1ccc(C(=O)NCC2(c3ccccc3)CCOCC2)cc1 |  | 16.9% | 3.47% (inactive) | 
CCCC(=O)Oc1c(S(=O)(=O)c2ccc(C)cc2)c(C)nn1C(C)(C)C |  | 23.9% | -0.57% (inactive) | 
CC(C(=O)NC1=NCCS1)N1C(=O)c2ccccc2C1=O (centres undefined) |  | -6.04% | 4.57% (inactive) | 
Cn1c(/C=C/c2ccc(Br)cc2)c([N+](=O)[O-])c(=O)n(C)c1=O |  | -1.8% |  | 2.91 µM (active)
CCOC(=O)c1cccc(N2C(N)=NC(N)=NC2(C)C)c1 |  | 6.64% | 1.48% (inactive) | 
CC1=C(C(N)=O)C(c2cccs2)n2ncnc2N1 (centres undefined) |  | -0.857% | -8.85% (inactive) | 
CCOc1ccc(NC(=O)NC(C)c2ccc3c(c2)OCO3)cc1 (centres undefined) |  | -0.862% | 15.4% (inactive) | 
COCCCNC(=O)CCNS(=O)(=O)c1ccc(C)cc1 | inactive | 9.83% |  | 
CCN(CC#CCC(O)(c1ccccc1)c1ccccc1)C(C)C |  | 1.67% | -6.31% (inactive) | 
O=C(NC1CCCC1)C(c1ccc(F)cc1)N(C(=O)c1csnn1)C1CC1 (centres undefined) |  | -11.5% | -8.24% (inactive) | 
Cc1cccn2c(CN(C)CC3Cc4ccccc4O3)c(C(=O)N3CCCCC3)nc12 (centres undefined) |  | -1.06% | 6.24% (inactive) | 
COc1ccc(CNC(=O)c2ccc3c(c2)NC(=O)C(C)S3)cc1 (centres undefined) |  | -2.51% | -0.216% (inactive) | 
CCOC(=O)CN1NC2(CCC(C(C)(C)C)CC2)NC1=S (centres undefined) |  | 0.162% | -2.81% (inactive) | 
CCCCN1/C(=C/c2cccc[n+]2C)Sc2cc(NC(C)=O)ccc21 |  | 11.1% |  | 1.3 µM (active)
C=CCN(C(=O)c1oc2c(Cl)cc(C)cc2c1C)C1CCS(=O)(=O)C1 (centres undefined) |  | 7.31% |  | 20.6 µM (active)
CCN(CC)c1ccc(/C=N/N2CC(=O)NC2=S)cc1 |  | -17.5% |  | 0.291 µM (active)
CCCCCOC(=O)c1ccccc1C(=O)O |  | 16.1% | 22.4% (inactive) | 
CCCc1cc(=O)oc2cc(OCC(=O)NCCc3c[nH]c4ccc(OC)cc34)ccc12 |  | -12% |  | 8.2 µM (active)
CC1=NN(C(N)=S)C(=O)C1N=Nc1ccc(S(N)(=O)=O)cc1 (centres undefined) |  | 3.52% | -1.77% (inactive) | 
CC1(c2ccccc2)CC(c2ccccc2)=Nc2ccccc2N1 (centres undefined) |  | 1.92% | 2.96% (inactive) | 
O=S(=O)(NCC(c1ccco1)N1CCN(c2ccccc2F)CC1)c1ccccc1 (centres undefined) |  | 26.9% | 15.1% (inactive) | 
Cc1cccc(CSc2nnc([C@@H]3CCCN3C(=O)OC(C)(C)C)o2)c1 |  | 6.08% | 0.387% (inactive) | 
Cc1ccc(NC(=O)COc2coc(CN3CCc4ccccc4C3)cc2=O)c(C)c1 | inactive [at 0.0737 µM] |  |  | 

SMILES | outcome | cell number change | lipid storage change, negative = inhibition | Potency
O=C(O)COc1ccc(/C=N/NC(=O)C(O)(c2ccccc2)c2ccccc2)cc1 |  | 7.99% | 8.46% (inactive) | 
CCCCCCC(=O)Nc1nc(C)c(-c2csc(Nc3ccc(Cl)cc3)n2)s1 | inactive |  |  | 
CCn1c(O)c(C(C#N)=C2N=c3ccccc3=N2)c2ccccc21 | inactive | 24.7% |  | 
Cc1[nH]c2ccccc2c1C(=O)C(=O)N1CCN(c2ccccc2)CC1 |  | 8.19% | -1.16% (inactive) | 
O=S(=O)(/N=C(/c1ccc(F)cc1)N1CCCCC1)c1ccc(Cl)cc1 |  | -6.48% | 1.25% (inactive) | 
Cc1ccc(C)c(N(CC(=O)NC2CCCCC2)C(=O)c2csnn2)c1 | inactive | 7.08% |  | 
COc1cc(C(=O)Nc2ccc3c(c2)C(=O)N(CCC(=O)O)C3=O)cc(OC)c1OC |  | 1.68% | 3.95% (inactive) | 
O=C(COc1ccccc1Br)N1CCNC1=O |  | -13% | 10.5% (inactive) | 
CCC(=O)Nc1nc(C)c(-c2csc(Nc3cccc(O)c3)n2)s1 |  | -27% |  | 29.1 µM (active)
CCCOc1cccc(C2/C(=C(\O)c3ccc4c(c3)OCCO4)C(=O)C(=O)N2CCCn2ccnc2)c1 (centres undefined) | inactive | -8.73% |  | 
Oc1ccc(CNC2CCCCC2)cc1 |  | 0.0125% | 15.6% (inactive) | 
CCOc1ccc(CCNC(=O)C2CCN(c3nn4c(=O)cc(C)nc4s3)CC2)cc1OCC |  | 3.17% |  | 5.8 µM (active)
CCN(CC)C(=O)c1ccc(-c2cccs2)s1 | inactive | 3.13% |  | 
Cc1cc(/C=N/N2CCN(C)CC2)c(C)n1-c1ccccc1F | inactive |  |  | 
CCOC(=O)N1CCC(NC(=O)c2ccc(CO)c(C(=O)NC3CCN(C(=O)OCC)CC3)c2)CC1 |  |  | 5.33% (inactive) | 
Cc1cc(C)cc(C(=O)N2CCN=C2SCc2ccc([N+](=O)[O-])cc2)c1 |  | 28.4% |  | 16.4 µM (active)
O=[N+]([O-])c1ccc(Cl)c(/C=N/N2CCN(Cc3ccccc3)CC2)c1 | inactive | -3.29% |  | 
CC1CN(C(=O)c2ccc(COc3ccc4ccccc4c3)o2)CC(C)O1 (centres undefined) |  | 18.9% | 17.9% (inactive) | 
CC(C)c1ccc(CN2C(=O)NC3(CCCCCC3)C2=O)cc1 |  | 2.7% |  | 18.4 µM (active)
COc1ccccc1-[n+]1c(C)cc(/C=C2\Sc3ccccc3N2C)cc1C |  | -16.5% |  | 0.082 µM (active)
CNC(=O)c1[nH]nc2c1CCc1ccccc1-2 |  | 13.3% | -1.15% (inactive) | 
CCN(CC)CC(=O)N1c2ccccc2Oc2c(c(=O)n(C)c(=O)n2C)C1c1cccc([N+](=O)[O-])c1 (centres undefined) |  | 16% | 9.31% (inactive) | 
CCOC(=O)Cc1csc(SCC(=O)Nc2cccc(Cl)c2)n1 |  | 13.5% | -3.77% (inactive) | 

SMILES | outcome | cell number change | lipid storage change, negative = inhibition | Potency
CCOC(=O)c1c(-c2ccc(C)cc2)csc1NC(=O)/C(C#N)=C/c1ccc(O)c(OC)c1 |  | -27.7% |  | 23.1 µM (active)
Cc1nn(-c2ccccc2)c(C)c1-c1ccccc1O |  | -20.1% |  | 7.31 µM (active)
O=C(Nc1ccccc1N1CCN(C(=O)c2ccccc2)CC1)c1ccc([N+](=O)[O-])o1 |  | 11.7% |  | 8.2 µM (active)
O=C(NC1CCCCC1)C(c1ccc(F)cc1)N(Cc1ccco1)C(=O)CN1C(=O)c2ccccc2S1(=O)=O (centres undefined) |  | 11.1% | -10.1% (inactive) | 
CC1(OC(=O)C2CCCC2)C(=O)C=C2C=C(c3ccsc3)N(CCCCO)C=C2C1=O (centres undefined) | inactive | -2.75% |  | 
Cc1ccccc1-n1c(SCC(=O)O)nc2sc3c(c2c1=O)CCCC3 |  |  | 3.4% (inactive) | 
COc1ccccc1-n1c(C)cc(SC)c(C(C)=O)c1=S | inactive |  |  | 
Cc1cc(C)nc(SCc2cn3c(C)cccc3n2)n1 |  | 13.2% | 22.7% (inactive) | 
CCN(C(=O)CN1C(=O)/C(=C/c2ccccc2)SC1=S)C1CCS(=O)(=O)C1 (centres undefined) | inactive | -6.26% |  | 
O=C1CCCN1CCNC(=S)Nc1ccccc1 |  | -13% | 0.534% (inactive) | 
CC(=O)c1ccc(OC(C)C)c(CC(C(N)=O)C(N)=O)c1 |  |  |  | 25.9 µM (active)
CCCNC(=O)CC(NS(=O)(=O)c1ccc(Cl)cc1)c1ccco1 (centres undefined) |  | 17.5% | 19.4% (inactive) | 
CCCCn1c(=O)[nH]c(=O)c2c1nc(-c1ccc(-c3ccc(F)cc3)o1)n2C |  | 10.6% | 26% (inactive) | 
COc1ccc(NC(=O)N2CCCC(CCC(=O)N(C)CCc3ccccn3)C2)cc1 (centres undefined) |  | -4.81% | 3.61% (inactive) | 
O=C(Cn1ccc(C(F)(F)F)n1)N/N=C/c1ccc2c(c1)OCO2 |  | 4.92% | 11.3% (inactive) | 
Cc1cc(C(=O)N/N=C/c2ccc(Cl)c([N+](=O)[O-])c2)c(C)n1-c1ccc(F)cc1 |  | -1.33% | 14.7% (inactive) | 
Cc1ccc(C(=O)C(OC(=O)CCC(=O)Nc2cccc(C)c2)c2ccccc2)cc1 (centres undefined) |  | -1.69% | -7.6% (inactive) | 
O=S(=O)(NC1=NCCC1)c1ccc(F)cc1 |  | 8.19% |  | 20.6 µM (active)
Cc1[nH]n(-c2ccccc2)c(=O)c1N=Nc1ccc2c(c1)OCO2 | inactive | -5.87% |  | 
O=C(Nc1ccccc1)NC1CCN(Cc2c(F)cccc2Cl)CC1 |  | 4.31% | 2.76% (inactive) | 
Cc1c(C(=O)n2cnc3ccccc32)cccc1[N+](=O)[O-] |  | 23.4% | 9.85% (inactive) | 
C=CCOc1ccc(-c2nc3c(c(=O)[nH]c(=O)n3Cc3ccccc3)n2CCCOC)cc1 |  | 4.84% | -1% (inactive) | 
O=C(CCC(=O)Nc1ccccc1Cl)NNC(=O)c1ccco1 |  | 11.4% | 2.6% (inactive) | 

SMILES | outcome | cell number change | lipid storage change, negative = inhibition | Potency
Cn1c(C(=O)NCCC2=CCCCC2)cc2c(=O)n3ccccc3nc21 | inactive |  |  | 
COc1ccc(NC2CCCN(C(=O)COc3ccc(C)cc3)C2)cc1 (centres undefined) |  | -19.8% |  | 2.06 µM (active)
CC(C)CN(C(=O)CCC(=O)OCC(=O)N(C)c1ccccc1)c1c(N)n(CC(C)C)c(=O)[nH]c1=O |  |  | 16.2% (inactive) | 
Cc1ccc(S(=O)(=O)c2c(C)cc(C)[nH]c2=O)c(C)c1 |  | 17.9% | -7.93% (inactive) | 
COCCCNC(=S)N(Cc1ccccc1)Cc1ccccc1 |  | -0.836% | -3.1% (inactive) | 
CCOC(=O)Nc1cc2c(C)cc(=O)oc2cc1C |  | 12.9% | 38.2% (inactive) | 
CCOc1cc(-c2sc(Nc3ccccc3)n[n+]2-c2ccc(F)cc2)ccc1OC | inactive | 8.68% |  | 
CC1CC(C)CN(S(=O)(=O)c2ccc3c(c2)C(C)(C)C(=O)N3C)C1 (centres undefined) | inactive | 26.4% |  | 
O=C(COc1ccccc1)Nc1ccc(N2CCN(C(=O)c3ccco3)CC2)cc1 |  | 11.5% | 1.13% (inactive) | 
N#Cc1cccc(NC(=O)COC(=O)CCc2ccc(S(=O)(=O)N3CCOCC3)cc2)c1 |  | 0.933% | 7.64% (inactive) | 
COC(=O)c1ccccc1NC(=O)c1nc(S(=O)(=O)Cc2ccccc2)ncc1Cl | inactive | -21.2% |  | 
OCc1nc2ccccc2n1CC(O)Cn1ccc2ccccc21 (centres undefined) | inactive |  |  | 
CCOC(=O)COc1ccc(S(=O)(=O)N2CCN(C(=O)OCC)CC2)cc1 |  | -5.47% | 15% (inactive) | 
COc1ccccc1NC(=O)/C(C#N)=C/c1ccncc1 |  | -3.78% |  | 1.16 µM (active)
Cc1ccc2c(c1)/C(=C/c1ccc(F)cc1)C(=O)N2 |  | 18% | 22% (inactive) | 
CC(=O)N1CC2(NC(=O)c3ccccc3N2)c2ccccc21 (centres undefined) |  | 1.06% | -3.02% (inactive) | 
NNC(=O)c1cc(C2CC2)nc2ccc(Br)cc12 |  | -5.67% | 0.205% (inactive) | 
CCc1cccc(NS(=O)(=O)c2ccc(-n3cccn3)cc2)c1 |  | 18.7% | 12.6% (inactive) | 
CN(C)S(=O)(=O)Nc1cc(Cl)cc(Cl)c1 |  | -41.2% |  | 18.4 µM (active)
COc1ccccc1NC(=O)C(C)NS(=O)(=O)c1ccc(F)cc1 (centres undefined) |  | 6.54% | 2.58% (inactive) | 
CCN(CC)S(=O)(=O)c1ccc2oc(C(=O)NCC3COc4ccccc4O3)c(C)c2c1 (centres undefined) |  | -14.2% |  | 0.461 µM (active)
Cc1cc(OCCCn2cnc3ccccc3c2=O)ccc1[N+](=O)[O-] |  | 0.141% | 20.5% (inactive) | 
Cc1cc2ccccn2c1C(C[N+](=O)[O-])c1ccc(N(C)C)cc1 (centres undefined) |  | 12.9% | 7.67% (inactive) | 
